# Reference: PubChem BioAssay (NCATS)
# Results filed as inconclusive are left out. Entries that show only a call come without a potency. Activity calls are given as the source filed them. The call rests on the fitted dose curve; in most records, active means well fitted inhibition curve with a large enough effect; inconclusive means small, poorly fitted or top-dose-only effect; inactive means flat fitted curve, though single readings scatter.
# Biological target: Calcium and integrin-binding protein 1 (Homo sapiens) (UniProt Q99828)
# Experiment: Primary qHTS for Identification of Calcium Integrin Binding Protein 1 (CIB1) Competitor (AID 1508620); further: top concentration of the series differs between compounds
# Summary of the method: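 Fluorescence polarization competition: GST-tagged CIB1 (1 uM final) preincubated with compound 15 min at room temperature, then FITC-labelled alphaIIb peptide (100 nM final) added. After 15 min at room temperature, polarization read at Ex 480/Em 540.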
# Chain of Calcium and integrin-binding protein 1 (Homo sapiens) (Q99828 whole entry, looked up): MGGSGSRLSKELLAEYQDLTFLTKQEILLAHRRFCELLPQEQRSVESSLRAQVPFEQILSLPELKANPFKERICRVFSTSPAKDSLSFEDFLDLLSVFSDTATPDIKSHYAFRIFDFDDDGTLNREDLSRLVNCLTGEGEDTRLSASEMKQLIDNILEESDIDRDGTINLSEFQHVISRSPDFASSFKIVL
row,SMILES,Potency
1,C=C(C(=O)O)C1CC(O)C2(C)CCCC(=C)C2C1 (centres undefined),inactive
2,C/C=C(/COC(=O)/C(C)=C/C)C(=O)OC(CC)c1ccc(OC)c(OC)c1 (centres undefined),inactive
3,Cc1cc(C(=O)N2Cc3cnn(C)c3Nc3ccccc32)ccc1CNC(=O)N1CCC[C@H]1C(=S)N1CCCN(C)CC1,inactive
4,CC1(C)CC[C@]2(C(=O)O)CC[C@]3(C)C(=CCC4[C@@]5(C)C[C@@H](O)[C@H](O)C(C)(C)C5CC[C@]43C)C2C1 (some centres undefined),inactive
5,CC1(C)CCCC2(C)C=C(C(=O)O)C(O)CC12 (centres undefined),inactive
6,COc1cc(O)cc(C)c1C(=O)O[C@@H]1[C@H](O)[C@@H](CO)O[C@H]1n1ccc(=O)[nH]c1=O,inactive
7,CC(C)(C(=O)NCC(F)(F)C(F)(F)F)C(=O)NC1C(=O)Nc2ccccc2-c2ccccc21 (centres undefined),inactive
8,CC(=O)N1CCN(C(=O)Cc2ccc(Nc3ncc(F)c(Nc4ccc(C(=O)Nc5ccccc5Cl)cc4)n3)cc2)CC1,inactive
9,CCOc1ccc(NC(=S)N2CCC(C(O)(c3ccccc3)c3ccccc3)CC2)cc1,inactive
10,CC(O)CCC1C(CO[C@@H]2O[C@H](CO)[C@@H](O)[C@H](O)[C@H]2O)CC(O)CC1(C)C (some centres undefined),inactive
11,CNC(=O)c1ccccc1Nc1nc(Nc2ccc3c(c2OC)CCCC(N2CCN(CCO)CC2)C3)ncc1Cl (centres undefined),inactive
12,C=C1C[C@]23C[C@H]1CC[C@H]2[C@]1(C)CCC[C@@](C)(C(=O)O)[C@H]1[C@@H]3C(=O)O,inactive
13,CN(C)C1CCN(C(=O)c2ccc(NC(=O)Nc3ccc(-c4nc(N5CCOCC5)nc(N5CCOCC5)n4)cc3)cc2)CC1,inactive
14,Nc1ncnc2c1ncn2CCNCCCCCO,inactive
15,Cc1nc(Nc2n[nH]c3c2CN(C(=O)NC(CN(C)C)c2ccccc2)C3(C)C)c2sccc2n1 (centres undefined),inactive
16,C[C@@H]1O[C@@H](O[C@H]2[C@@H]3C=CO[C@@H](O[C@@H]4O[C@H](CO)[C@@H](O)[C@H](O)[C@H]4O)[C@@H]3[C@@]3(CO)O[C@@H]23)[C@H](OC(=O)/C=C/c2ccccc2)[C@H](O)[C@H]1O,inactive
17,CC[C@]12C=CCN3CC[C@@]4(c5cc([C@@]6(C(=O)OC)C[C@H]7C[C@@H](C(C)(F)F)CN(Cc8c6[nH]c6ccccc86)C7)c(OC)cc5N(C)[C@H]4[C@@](O)(C(=O)OC)[C@@H]1OC(C)=O)[C@@H]32,inactive
18,CC1=CC(=O)CC2C1(O)CCC(C)C21CC(c2ccoc2)OC1=O (centres undefined),inactive
19,C=C1OC2CC(C(=O)O)C=CC2NC1=O (centres undefined),inactive
20,O=C1CCC(c2ccccc2)(C2CCN(Cc3ccc(I)cc3)CC2)C(=O)N1 (centres undefined),inactive
21,NC(=O)c1cccc2cn(-c3ccc(C4CCCNC4)cc3)nc12 (centres undefined),inactive
22,C=C1C[C@]23C[C@H]1CC[C@H]2[C@@]1(C)CCC[C@@]2(C)C(=O)O[C@@H]([C@@H]3O)[C@@H]12,inactive
23,CN(C)C(=O)NC1CCC(CCN2CCN(c3cccc(Cl)c3Cl)CC2)CC1 (centres undefined),inactive
24,CO[C@H]1/C=C/[C@@](C)(O)/C=C/C(=O)O[C@H](C)[C@@H](C)CC/C=C/1C,inactive
25,N#CC(c1ccnc(OCc2ccc(CN3CCOCC3)cc2)n1)c1nc2ccccc2s1 (centres undefined),inactive
26,CC1(C)CCC(C)(C)c2cc(C3(c4ccc(C(=O)O)cc4)OCCO3)ccc21,inactive
27,CC1(C)C[C@H](O)C[C@@]2(C)OC(=O)C=C12,inactive

row,SMILES,Potency
1,Cc1cccc(C)c1OCc1cc(C(=O)N2CCC(c3ccncc3)CC2)no1,inactive
2,Cc1cc(C)c(Nc2ccnc(Nc3ccc(C#N)cc3)n2)c(C)c1,inactive
3,Cn1nc(C(C)(C)C)cc1C(=O)NC(Cc1cccc(Cl)c1)C(=O)NCC#N (centres undefined),inactive
4,C/C=C1\[C@H](O[C@@H]2O[C@H](CO)[C@@H](O)[C@H](O)[C@H]2O)OC=C(C(=O)OC)[C@H]1CC(=O)O,inactive
5,CCC(C)C(=O)O[C@H]1CCC=C2C=C[C@H](C)[C@H](CC[C@@H](O)C[C@@H](O)CC(=O)O)[C@H]21 (some centres undefined),inactive
6,CC1OC2OC(=O)C3(C)CC4=C(CO)C5=C(CC(=O)C4(C)C(C1=O)C23)C(C)(C)OC(=O)C5 (centres undefined),inactive
7,CC1=C(/C=C/C(C)=C\C=C\C(C)=C/C(=O)O)C(C)(C)CCC1,inactive
8,CC(Cc1cc2c(c(C(N)=O)c1)N(CCCO)CC2)NCCOc1ccccc1OCC(F)(F)F (centres undefined),inactive
9,Cn1c(=O)cc(N2CCCC(N)C2)n(Cc2cc(F)ccc2C#N)c1=O (centres undefined),inactive
10,COc1ccc(F)cc1-c1cc(NC(=O)[C@@H]2CCCNC2)ncc1Cl,inactive
11,COc1cccc(Nc2ncnn3ccc(CN4CC[C@@H](N)[C@H](O)C4)c23)c1,inactive
12,COC1=CC(=O)CC(C)C12Oc1cc(OC)cc(O)c1C2=O (centres undefined),inactive
13,CC1C(=O)OCC2=CCN3CCC(OC(=O)C(C)(O)C1(C)O)C23 (centres undefined),inactive
14,C[C@H](C/C=C/C(C)(C)O)[C@H]1CC[C@@]2(C)[C@@H]3[C@@H](O[C@@H]4O[C@H](CO)[C@@H](O)[C@H](O)[C@H]4O)C=C4C(CC[C@H](O)C4(C)C)[C@]3(C=O)CC[C@]12C (some centres undefined),inactive
15,C[C@H]1Oc2cc(cnc2N)-c2c(nn(C)c2C#N)CN(C)C(=O)c2ccc(F)cc21,inactive
16,O=S(=O)(NC1CCC(c2cc(F)ccc2F)(S(=O)(=O)c2ccc(Cl)cc2)CC1)C(F)(F)F (centres undefined),inactive
17,C=C[C@H]1C(O[C@@H]2O[C@H](CO)[C@@H](O)[C@H](O)[C@H]2O)OC=C2C(=O)N3CCc4c([nH]c5ccccc45)[C@H]3C[C@H]21 (some centres undefined),inactive
18,C=C1CCC2C(C(C)(C)O)CCC2(C)CC(O)C(=C)CCC1O (centres undefined),inactive
19,CC[C@@H](N)CNc1ccnc(-c2cc(-c3cnn(C)c3)ccc2O)n1,inactive
20,COC(=O)c1cc(OC)c(O[C@@H]2O[C@@H](C)[C@H](O)[C@@H](O)[C@H]2O)c(OC)c1,inactive
21,CCOc1ccc2nc(SCCN3CCOCC3)[nH]c2c1,inactive
22,Cn1cc(-c2ccc3nnc(Sc4ccc5nn(C)cc5c4)n3n2)cn1,inactive
23,COC(=O)c1cc(OC)cc(OC)c1C(=O)c1c(OC)cc2c(c1O)C1CCCC(C)(O2)O1 (centres undefined),inactive
24,NC1(C(=O)NC(CCO)c2ccc(Cl)cc2)CCN(c2ncnc3[nH]ccc23)CC1 (centres undefined),inactive
25,C=C1CCC2C(C)(C)C(O)CCC2(C)C1CCC(C)CCO (centres undefined),inactive
26,CC[C@H](C)[C@H](NC(=O)[C@H]([C@@H](C)CC)N(C)C(C)=O)C(=O)N[C@H](C(=O)N[C@@H](CC(C)C)C(=O)[C@@]1(C)CO1)[C@@H](C)O,inactive
27,C/C1=C\CCC(C)CCO[C@@H]2O[C@H](CO[C@@H]3OC[C@H](O)[C@H](O)[C@H]3OC1=O)[C@@H](O)[C@H](O)[C@H]2O (some centres undefined),inactive
